# Results as given in ChEMBL document CHEMBL3988442, “University of Dundee, Small-Polar-MMV Screening Library” (2021).
# The campaign covered roughly 48,000 compounds. About 13,000 (27%) showed an effect of 50% or more. This is one part of the list.
# Test system: Wolbachia pipientis
# Assay: Anti-Wolbachia Cell-Based Screen
# Assay type: functional
# Parameters: scale not given: in the data most compounds retested in dose-response had high values
# Conditions: 5 µM
row,Structure (SMILES),Percent Effect [%]
1,CNC(=O)CN1C(=O)CCC12CCCN(Cc1ccccn1)C2 (stereo not given),-6.812
2,Oc1cccc(CN2C[C@H]3CC[C@@H]2CN(Cc2cccnc2)C3)c1,8.491
3,CN1CCC2(CC1)C(=O)N(c1cccnc1)c1ccc(F)cc12.Cl,-1.333
4,O=C1CSC(c2ccc(O)cc2)c2sccc2N1 (stereo not given),-5.574
5,Clc1cc(N2CCN3CCCCC3C2)nc2[nH]ccc12 (stereo not given),91.81
6,COCCN1C(=O)CC[C@@H]2[C@@H]1CCN2Cc1c(C)noc1C.O=C(O)C(F)(F)F,103.6
7,c1ccc(NC[C@@H]2CCC[C@@H]3CN(Cc4csnn4)C[C@@H]32)nc1,5.24
8,Cc1ccccc1CC(=O)N1C[C@H]2CC[C@@H]1CN(Cc1cccnc1)C2,5.499
9,O=C(O)C(F)(F)F.O=C(O)C(F)(F)F.O=C(O)C(F)(F)F.c1ccc(CN2CC[C@@H]3[C@@H](CO[C@@H]3CNc3ncccn3)C2)nc1,94.77
10,CC(C)C(=O)N1C[C@H]2CCCN[C@H]2C1.Cl,-7.068
11,O=C(O)C(F)(F)F.O=C(O)C(F)(F)F.c1cnc(N2CCC3(COCCN(CC4CC4)C3)C2)nc1 (stereo not given),-6.749
12,COc1ncccc1CN1C[C@@H]2CN(c3ncccn3)C[C@@H]2C1,110.4
13,C[C@@H]1CN(C2CCOC2)C[C@]12CCN(Cc1cccnc1)C2=O.O=C(O)C(F)(F)F.O=C(O)C(F)(F)F (stereo not given in full),-21.11
14,Fc1ccccc1CO[C@@H]1C[C@H]2CN(c3ncccn3)CCN2C1.O=C(O)C(F)(F)F,-0.171
15,Cc1cc(CN2CC[C@H]3C[C@H](C(=O)N(C)C)O[C@@H]3C2)no1,-3.331
16,CN1CCN(c2ncccn2)CC12CCC(=O)N(CC1CC1)CC2 (stereo not given),-4.361
17,CCNC(=O)[C@H]1CN(Cc2ccccc2)C[C@@H]1C(=O)c1ccccc1,155
18,CSCCCN1CC[C@@]2(O)CCN(c3ncccn3)C[C@H]2C1,-7.567
19,O=C(c1nc(=O)[nH]c2ccccc12)N1CCCC2(CCNC2)C1 (stereo not given),12.22
20,O=C(O)C(F)(F)F.c1coc(CNc2ncc3c(n2)C2(CCNC2)COC3)c1 (stereo not given),-4.361
21,CC(Cc1ccccc1Br)NC(=O)CCS(C)(=O)=O (stereo not given),11.71
22,CCOc1ccc(C2SCC(=O)Nc3c2c(=O)[nH]n3C(C)C)cc1 (stereo not given),112

row,Structure (SMILES),Percent Effect [%]
1,CCn1cncc1Cn1ncc2ccccc2c1=O,88.95
2,CN(C)CCNC(=O)[C@H]1C[C@H]2CN(c3ncccn3)C[C@H]2N1C.O=C(O)C(F)(F)F.O=C(O)C(F)(F)F.O=C(O)C(F)(F)F,-2.268
3,Cc1noc(C)c1CN1C(=O)[C@H]2CC[C@@H]1CN(Cc1cscn1)C2,-52.5
4,O=C(O)C(F)(F)F.O=C(O)C(F)(F)F.c1ccc(N2CC[C@@H]3CN(Cc4ccncc4)CCO[C@@H]3C2)cc1,-7.726
5,Cc1cnn(CC(C)NCCc2cccs2)c1 (stereo not given),11.98
6,Cc1nc(CN2CCO[C@H]3CN(C(=O)Cc4cccs4)C[C@H]32)cs1,2.702
7,Cc1ccc(NC(=O)CNC(C)Cc2ccsc2)cc1F (stereo not given),8.644
8,O=C(NC[C@H]1C[C@@H]2CCN1C[C@@H]2CN1CCCC1)c1ccco1,7.038
9,C[C@H]1CN2C[C@H](O)CC2CN1Cc1ccncc1 (stereo not given in full),120.2
10,O=C(O)C(F)(F)F.O=C(O)C(F)(F)F.c1cnc2c(c1)CN(C1CCOC1)CCN2CC1CC1 (stereo not given),-0.9537
11,Cc1oncc1C(=O)N[C@@H]1CN(CC2CC2)C[C@@H]2CCCO[C@@H]21.O=C(O)C(F)(F)F,91.11
12,Cl.Cl.c1ccc(COC[C@@H]2CCC[C@@]23CNCCO3)nc1,92.25
13,CC(C)CNC(=O)N1CCOC2(CCNCC2)C1,-1.344
14,Cc1ccc(CN2C[C@@H]3CN(c4ncccn4)C[C@@H]3C2)cc1.O=C(O)C(F)(F)F,6.326
15,CC(C)NC(=O)[C@H]1C[C@@H]2[C@@H](C1)OCCN2Cc1ccccn1.O=C(O)C(F)(F)F.O=C(O)C(F)(F)F,2.364
16,Cc1cc(C(=O)N2CCC3(CCN3Cc3ccc(F)cc3)C2)no1.O=C(O)C(F)(F)F (stereo not given),-18.68
17,O=C(c1ccnc(-n2cnnc2)c1)N1CCCC2(CCNC2)C1 (stereo not given),-10.09
18,CC(C)(C)n1cc(C(=O)NCCN2CCOCC2)c2cccnc21,135
19,Cc1ccc(N2CC[C@@H]3CN(Cc4cc[nH]n4)C[C@@H]3C2)nn1.O=C(O)C(F)(F)F,-9.951
20,CC(C)NC(=O)N1CCOC2(CCCNC2)C1 (stereo not given),-11.25
21,O=S1(=O)CCC(n2cc(C3=CCN(CCc4ccccc4)CC3)cn2)C1 (stereo not given),-5.355
22,Cn1c(=O)n(C)c2cc(C3SCC(=O)Nc4ccsc43)ccc21 (stereo not given),27.99

row,Structure (SMILES),Percent Effect [%]
1,Cc1ccccc1CC(=O)N1C[C@@H](O)[C@H](N2CCN(C)CC2)C1,176.4
2,Cc1cc(CN2CC[C@H]3C(=O)N(c4ccsc4)CCO[C@H]3C2)no1.O=C(O)C(F)(F)F,-15.71
3,CC(C)=CCN1C(=O)[C@H]2CC[C@@H]1CN(Cc1cccnc1N)C2,18.56
4,O=S(=O)(C1CC1)N1CCC2(CCCN(Cc3ccccn3)C2)CC1,112.9
5,O=C(O)C(F)(F)F.O=C1[C@H]2CN(Cc3cccs3)C[C@H]2CN1c1cncnc1,0.1136
6,O=C(NCCc1ccncc1)[C@H]1CC[C@@H]2[C@@H](CCN2CC2CC2)O1.O=C(O)C(F)(F)F.O=C(O)C(F)(F)F,1.654
7,Cc1ccc(N2CCCN(C(=O)c3cn(C)c4ccccc34)CC2)nn1,7.774
8,Cc1cccc(CN2CC[C@H]3OCC[C@@]3(C(=O)N3CCCO3)C2)n1.O=C(O)C(F)(F)F.O=C(O)C(F)(F)F,104.8
9,Cc1cc(CC(=O)N2CCN(CC3CC3)[C@@H]3CS(=O)(=O)C[C@@H]32)ccc1F,7.302
10,Cl.O=C(NCC1CCC2(CCNCC2)O1)C1CC1 (stereo not given),-17.62
11,O=C(O)CC(O)(CC(=O)O)C(=O)O.O[C@@]1(c2ccccn2)CC[C@H]2CN(Cc3ccccn3)C[C@H]21,115.3
12,CCC/C=C/c1ccc(CN2CCN(C)CC2)cn1,-3.388
13,Fc1cnc(N2CCN3C[C@H](Oc4cncnc4)C[C@H]3C2)nc1.O=C(O)C(F)(F)F.O=C(O)C(F)(F)F,110.2
14,O=C(O)C(F)(F)F.O=C([C@@H]1C[C@@H]2CCN(Cc3ccccn3)C[C@H]2O1)N1CCCO1,-15.19
15,O=C(CCc1cscn1)N1CCC(C(=O)O)(c2ccccc2)CC1,-1.592
16,O=C(NC[C@H]1C[C@@H]2CCN1C[C@@H]2CN1CCOCC1)Nc1ccccc1,10.54
17,CN(C)CCN1CCN(CC2CC2)c2ncccc2C1,104.8
18,CCN1CCN(C)C(=O)C12CCN(C(=O)Cc1ccccn1)CC2.O=C(O)C(F)(F)F,105.5
19,CC(C)N(C)Cc1cncc2c1CCN(C1CCOCC1)C2.Cl.Cl.Cl,97.34
20,CCOC[C@@H]1CC[C@H]2[C@H](CCN2Cc2c(C)noc2C)O1.O=C(O)C(F)(F)F,3.079
21,Cc1nc(C2(NCc3cccc(F)c3F)CCCCC2)no1,-2.659
22,FC1(F)CCNCC12CCN(c1ccccn1)C2 (stereo not given),-2.564

row,Structure (SMILES),Percent Effect [%]
1,Cc1ncc2c(c1CNC(=O)C1(C)CCCO1)CCNC2 (stereo not given),2.031
2,O=C(c1ccco1)N1CCN2C[C@H](Oc3cncnc3)C[C@H]2C1,1.787
3,Oc1cccc(CN2C[C@H]3CC[C@@H]2CN(Cc2ccncc2)C3)c1,-4.265
4,CN1CCCCC1c1ccc(-n2ccnc2)nc1 (stereo not given),128
5,CN1CCO[C@H]2CN(C(=O)c3ccncc3F)C[C@H]21.O=C(O)C(F)(F)F,-9.265
6,CCOCCNC1(c2ccc(Cl)cc2)CCOCC1,-4.765
7,CC(C)Oc1ccc(C(O)CNCc2ccccc2C(F)(F)F)cc1 (stereo not given),-32.82
8,N#Cc1ccc(C(=O)NS(=O)(=O)c2ccc(C#N)c(Cl)c2)cc1,-4.058
9,CNC(=O)CN1CCOCC2(CCCN(Cc3cccnc3)C2)C1.O=C(O)C(F)(F)F.O=C(O)C(F)(F)F.O=C(O)C(F)(F)F (stereo not given),-4.883
10,Cc1ccc(CC(=O)N2CCN(CC(O)c3ccccc3)CC2)cn1 (stereo not given),-5.029
11,Cc1cc(NC2CC3(CCN(Cc4csc(C)n4)C3)C2)ncn1 (stereo not given),114
12,Cc1ccc([C@]2(O)CC[C@H]3CN(Cc4ccncc4)C[C@H]32)nc1,139.7
13,CC(=O)N1C[C@H]2CNC[C@@]2(C(=O)NCCCOc2cccnc2)C1,-25.71
14,Cc1cc(CN2C[C@@H]3COC[C@]3(CNC(=O)N3CCCC3)C2)no1.O=C(O)C(F)(F)F,-10.59
15,O=C1NC[C@H]2CN(Cc3nccs3)CCN12,4.843
16,Cc1nocc1C(=O)N1CCOC2(COCCN(CC3CC3)C2)C1 (stereo not given),116
17,COCCN1CCC12CCN(C(=O)c1ccc(C)nc1)C2.O=C(O)C(F)(F)F (stereo not given),107.4
18,CNCc1cn(C[C@H]2CC3CCN2C[C@@H]3C(=O)Nc2ccccc2)nn1 (stereo not given in full),-4.498
19,CC(=O)N1CCOCC2(CCCNC2)C1 (stereo not given),-30.9
